# Sampled rows, rich in hits. Any-hit rate of the full collection: about 1.2%.
# RN4220 kill – kills Staphylococcus aureus RN4220; S. aureus RN4220 growth, OD600, 16 h; inhibition, % (no concentration beside the values); 330,000 compounds, 0.33% hits; in the data active means inhibition above about 85%;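 further: plate controls were untreated cells for no effect and reference antibiotic for full effect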
# Vc quorum ag – induces V. cholerae light production without autoinducers. V. cholerae BH1578 lux reporter, luminescence, 6 h. activation, % at 18.7 µM. 350,000 compounds, 0.16% hits; in the data active means activation mostly above about 9.7%, no sharp cut-off; inconclusive means no clear call, values can overlap the other calls; inactive means mostly below about 3.7%
# Sa ugtP lethal – kills S. aureus RN4220 lacking UgtP | S. aureus RN4220 ugtP deletion, OD600 growth, 16 h | 330,000 compounds, 0.54% hits | growth inhibition, % (test concentration not listed) | AID 1259309; in the data active means growth inhibition above about 68%;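 further: plate controls were untreated wells for no effect and antibiotic for full effect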
# PfHsp40 rescue – rescue of PfHsp40-mediated yeast toxicity. S. cerevisiae expressing PfHsp40, growth rescue, ATP luminescence. growth rescue, % at 12.5 µM. 340,000 compounds, 0.68% hits; in the data active means growth rescue above about 28%, passing the limit was not always enough; inconclusive means no clear call, values can overlap the other calls;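 further: yeast W303a lacking pdr1 and pdr3 grown in galactose medium; growth measured after three days at 30 °C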
# Mtb betalactam – beta-lactam sensitization of Mtb H37Rv. AID 434955. M. tuberculosis H37Rv growth with meropenem, percent inhibition. inhibition, % at 25 µM. 330,000 compounds, 0.27% hits; call rule not given here;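 further: growth measured after seven days incubation then overnight dye step; 0% = bacteria only wells and 100% = bacteria with antibiotic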
# The depositor's hits bear a star; i = inactive; ? = inconclusive; . = no result given.
SMILES,RN4220 kill,Vc quorum ag,Sa ugtP lethal,PfHsp40 rescue,Mtb betalactam
CCOC(=O)c1ccccc1NC(=O)CSc1ccc(-c2ccccn2)nn1,5,.,13,211*,100
Cc1ccc(CC(=O)Nc2nc3ccccc3s2)cc1,0,0,-9,4,10
S=C1NC[C@H](Cc2ccccc2)N1CCCCC1CCCCC1,.,0,.,64*,-2
COc1cc(OC)c(OC)cc1C=NNc1ncnc2c1[nH]c1ccc(C)cc12,6,.,20,.,.
O=C(O)CCCCCN1C(=O)/C(=C/c2cn(-c3ccccc3)nc2-c2cccs2)SC1=S,45,.,78,8,.
COc1ccc(C=NNC(=O)COc2cc(C)cc(C)c2)cc1COC(C)=O,0,.,93*,.,.
CCC(C)(C)n1nnnc1C(c1cccnc1)N1CCN(c2cccc(C(F)(F)F)c2)CC1 (stereo unspecified),2,i,-5,215*,-11
COC(=O)[C@@]12CCCN1C(c1ccc(-c3ccc(F)cc3)cc1)C1C(=O)N(C)C(=O)C12 (stereo partly specified),2,.,4,.,.
CC1CN(C2CCC(C#N)(c3ccc(F)cc3)CC2)CC[C@]1(C(=O)O)c1ccccc1 (stereo partly specified),5,.,-1,.,.
Cc1c(Cl)ccc2c(C(O)CBr)cc(-c3ccccc3)nc12 (stereo unspecified),41,-2,96*,12,.
CC1(C)CC(=O)C(C=Nc2ccccn2)=C(O)C1,4,.,2,.,.
O=C1OC(c2ccc3c(c2)OCO3)N(C(=O)c2ccc(Cl)c(Cl)c2)c2ccccc21 (stereo unspecified),22,1,28,0,1
O=C1C2C(c3ccc(F)cc3)N3C(=O)N(c4cccc(Cl)c4)C(=O)[C@@]3(Cc3ccccc3)C2C(=O)N1C1CCCCC1 (stereo partly specified),1,.,-13,.,.
O=C(CSc1nnc(CNC(=O)c2cccs2)o1)NC1CCCCC1,4,15*,12,0,-9
CCC(c1ccc(O)cc1)C(CC)c1ccc(O)cc1 (stereo unspecified),-23,-1,-12,85*,-9
O=C(N/N=C/c1cccc([N+](=O)[O-])c1)c1ccc2c(c1)OCCO2,.,i,.,0,6
O=c1nc2scc(-c3ccccc3)n2c2ccccc12,-6,-1,91*,-1,4
C=CCN(CC=C)C(=S)NC(=O)c1ccc(OC)cc1,2,0,4,4,77
Cc1ccc(S(=O)(=O)Oc2ccc(C=N/N=C3/NC(=O)C(CC(=O)O)S3)cc2)cc1 (stereo unspecified),1,.,-6,.,.
NC(=Nc1nc(-c2ccccn2)cc2ccccc12)c1ccccn1,.,i,.,163*,.
O=C(NCCc1ccc(Cl)cc1)c1ccc(CS(=O)Cc2ccc(Cl)cc2)o1 (stereo unspecified),-2,i,99*,0,91
O=C(NN=Cc1cc([N+](=O)[O-])ccc1O)c1ccncc1,86*,.,75,.,.
CC(=O)N1c2ccc(C)cc2Sc2c1ccc1ccccc21,4,i,70,30*,.
COc1ccc(-c2cc3ncc(C(C)=O)c(C)n3n2)cc1,2,i,3,53*,-1
CCSCCC(NC1=CC(=O)CC(C)(C)C1)C(=O)O (stereo unspecified),-11,17*,-2,1,-14
SMILES,RN4220 kill,Vc quorum ag,Sa ugtP lethal,PfHsp40 rescue,Mtb betalactam
CCOc1ccc(NC(=S)NCCCn2ccnc2)cc1,-1,0,0,0,-4
COC(=O)[C@]1(Cc2ccccc2)N[C@H](CN(C)C(=O)c2ccc(C)cc2)[C@@H]2C(=O)N(Cc3ccccc3)C(=O)[C@@H]21,0,-1,3,47*,-2
COc1ccc(S(=O)(=O)N(C)CC2Oc3ccc(NC(=O)Nc4ccc5c(c4)OCO5)cc3C(=O)N(C(C)CO)CC2C)cc1 (stereo unspecified),3,.,4,.,.
COc1ccccc1C(=O)Nc1ccccc1SC(=O)c1ccccc1OC,22,-1,89*,0,5
COc1ccc(NC(=O)Nc2cccc3c2OC(CN(C)C(=O)NC2CCCCC2)C(C)CN(C(C)CO)C3=O)cc1 (stereo unspecified),2,.,0,.,.
Cc1ccc(-c2nn(-c3ccccc3)cc2CNCc2ccccc2)cc1,61,i,97*,1,99
CC1OC(OC2C(CO)OC(Oc3c(-c4ccc(O)cc4)oc4cc(O)cc(O)c4c3=O)C(O)C2O)C(O)C(O)C1O (stereo unspecified),3,.,-2,.,.
Cc1ccc(N=c2oc3cc(O)ccc3cc2C(N)=O)cc1,11,i,-25,33*,6
Cc1cccc(C(=O)NN=C2CS(=O)(=O)N(C)c3ccsc32)c1,3,.,2,.,.
Oc1ccc(/C=N/Nc2ccc(C(F)(F)F)cn2)c(O)c1,.,i,.,421*,10
CSc1nc2c(c(-c3ccccc3)c1C#N)CCC2,-4,i,83*,-1,7
NC(=O)CC(NC(=O)c1ccccc1)c1ccc(N2CCN(c3ccccc3)CC2)c([N+](=O)[O-])c1 (stereo unspecified),17,-1,16,1,10
COc1ccc2c(c1)OCC1C2N2C(=O)c3cc(OC)ccc3NC(=O)[C@@]2(C)C1c1ccccc1 (stereo partly specified),-1,.,-4,.,.
NC(=NCCCCCCN=C(N)/N=C(\N)Nc1ccc(Cl)cc1)/N=C(\N)Nc1ccc(Cl)cc1,.,0,.,15,100
CNC(=O)c1ccccc1Nc1ccc(SC(F)F)cc1,0,i,7,2,2
CC(C)n1nnnc1SCC(=O)Nc1ccc2c(c1)OCCO2,2,.,3,.,-5
CC[C@@]12C(=O)N(c3cccc(C)c3)C(=O)N1C(c1ccc(OC)cc1)C1C(=O)N(C(C)(C)C)C(=O)C12 (stereo partly specified),6,.,-1,.,.
O=Nc1c(O)n(Cc2ccccc2)c2ccccc12,5,81*,0,-1,-5
Cc1cccc(C(=O)NNC(=S)NC(=O)c2ccccc2)c1,52,-1,20,127*,95
O=C(/C(=N/N=C/c1ccc(O)c(O)c1O)c1ccccc1)c1ccccc1,.,0,.,520*,-2
Fc1ccc(COc2ccccc2CNCc2ccncc2)cc1,6,i,-3,-1,6
O=C(/C=C/c1ccccc1Cl)c1ccc(O)cc1,5,-1,51,?,89
CCSc1nc(C2CC2)cc(-c2ccco2)c1C#N,2,1,14,0,2
O=C(Nc1nnc(-c2cccs2)o1)c1cccc(F)c1,28,0,18,6,91
Cc1ccc(-c2cc(-c3ccccc3)cc(-c3ccccc3)[n+]2-c2ccccc2)cc1,94*,i,98*,1,100
CC12CC3(C)CC(C)(C1)CC(NC(=O)N1CCCC1)(C2)C3,15,i,3,310*,-7
N#Cc1c(N)nc2c(c1-c1ccccc1)CCCC2,3,i,11,0,11
Cc1[nH]n(-c2ccc(Cl)cc2)c(=O)c1C(=O)c1ccccc1,26,0,3,87*,68
c1ccc(-c2cc(-c3ccccc3)[n+](-c3ccccc3)c(-c3ccccc3)c2)cc1,5,0,-2,-1,88
COc1c(OC2OC(CO)C(O)C(O)C2O)cc2c(c1OC)-c1ccc(SC)c(=O)cc1C(NC(C)=O)CC2 (stereo unspecified),7,.,6,.,.

# Source: PubChem
